Here are results for seven molecules from PubChem BioAssay (NCI).

This is part of a sample that, as a whole, favours compounds with a hit. Of some 83,000 tested, about 20% had one in any assay.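 Cell lines were cultured in 96-well plates, exposed to a single compound concentration, and assessed for percent growth 48 hours later.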 A number with no mark means an inactive call. Active and inactive are the calls of the source. Rule for the calls: active = growth percent below 10; inactive = the rest.

Assay in all cases: NCI-60 one-dose screen, 48 h (100 = growth as untreated, 0 = no growth, -100 = all killed)
In assay [1] the test system is NCI-H23 lung. The conditions noted are these: 10 µM unless noted.
In assay [2] the test system is NCI-H226 lung. The conditions noted are these: 10 µM unless noted.
The subject of assay [3] is NCI-H322M lung. The conditions noted are these: 10 µM unless noted.
For assay [4], the system named is HOP-62 NSCLC. The conditions noted are these: 10 µM unless noted.
Assay [5] deals with NCI-H460 lung. The note with it: 10 µM unless noted.
The test system of assay [6] is HOP-92 NSCLC. The note with it: 10 µM unless noted.
Assay [7] concerns NCI-H522 lung. The conditions noted are these: 10 µM unless noted.
The test system of assay [8] is A549/ATCC NSCLC. The note with it: 10 µM unless noted.
Assay [9] concerns 786-0 renal. The note with it: 10 µM unless noted.
The test system of assay [10] is COLO 205 colon. The note with it: 10 µM unless noted.
For assay [11], the system named is DU-145 prostate. The note with it: 10 µM unless noted.
Assay [12] deals with K-562 leukemia. The note with it: 10 µM unless noted.
Assay [13] concerns MALME-3M melanoma. The note with it: 10 µM unless noted.
In assay [14] the test system is MDA-MB-231 breast. The conditions noted are these: 10 µM unless noted.
Assay [15] deals with RXF 393 renal. The note with it: 10 µM unless noted.
For assay [16], the system named is SF-268 CNS. The conditions noted are these: 10 µM unless noted.
Assay [17] concerns SF-295 CNS. The conditions noted are these: 10 µM unless noted.
Assay [18] deals with SF-539 CNS. The conditions noted are these: 10 µM unless noted.
The test system of assay [19] is UACC-257 melanoma. The conditions noted are these: 10 µM.
The subject of assay [20] is M14 melanoma. The note with it: 10 µM unless noted.

For the molecule `C#C[C@]1(O)CC[C@H]2[C@@H]3CC=C4c5sc(Nc6ccc(OC)nc6)nc5CC[C@]4(C)[C@H]3CC[C@@]21C`, the growth in [1] was 63.1%; in assay [2], 47.4%; in assay [3] it was 85%; in assay [4], 51.7%; in assay [5] it was 41.5%; in [6] it was 60%. The growth was 36% in assay [7]; 55.2% in assay [8]; -27.6% (active) in assay [9]; 49.3% in assay [10]; 24.8% in assay [11]; 6.1% (active) in assay [12]. Moreover, the growth in assay [13] was 55.2%; in assay [14] it was 64.8%; in assay [15], -15.7% (active); in [16] it was 45.9%; in assay [17], -29.7% (active); in assay [18], 13.9%. Also, the growth in [19] is 89%; in assay [20] it was 59%.

On to `COc1ccc(-c2nnc(SCc3ccc(O)c4ncccc34)n2-c2ccccc2)cc1`, for which the growth was 17.6% in assay [1]; 30.1% in assay [2]; 19.8% in [3]; 19.9% in assay [4]; 2.93% (active) in assay [5]; -4.84% (active) in assay [6]. In addition, the growth in assay [7] was 15.5%; in assay [8], 26.4%; in [9] it was 25.5%; in assay [10] it was 68.6%; in assay [11] it was 24.8%; in assay [12] it was 13.3%. The growth is 10.6% in assay [13]; 30.9% in [14]; 7.27% (active) in assay [15]; 18.1% in assay [16]; -1.96% (active) in [17]; 4.55% (active) in [18]. In addition, the growth in [19] was 13.6%; in [20], -13.5% (active).

For `CCCCSc1nnc(-c2ccc(-c3ccc(Cl)cc3)nc2C)o1`, the growth is 95% in assay [1]; 95.9% in [2]; 103% in assay [3]; 108% in [4]; 101% in assay [5]; 93.4% in assay [6]. Also, the growth in assay [7] is 98%; in assay [8] it was 102%; in assay [9], 96.9%; in assay [10], 101%; in assay [11], 98.2%; in assay [12], 90.1%. In addition, the growth in assay [13] was 102%; in assay [14], 104%; in [15], 110%; in assay [16], 103%; in [17] it was 96.8%; in assay [18], 98.1%. The growth in assay [19] is 106%; in assay [20] it was 104%.

As to `C=C(C)[C@@H]1CC[C@]2(C)[C@H](CC=C3[C@@H]4CC(C)(C)CC[C@]4(C(=O)NCC#CCN4CCN(C)CC4)CC[C@]32C)[C@@]1(C)CCC#N`, the growth is 79.4% in [1]; 86.7% in assay [2]; 85.8% in [3]; 81.3% in [4]; 10.7% in assay [5]; 13% in assay [6]. Moreover, the growth in assay [7] is 78.3%; in [8], 52.9%; in [9], 52.3%; in assay [10], 86.6%; in assay [11] it was 63.4%; in assay [12] it was -7.15% (active). For the same molecule, the growth in assay [13] is 34.6%; in assay [14], 47.8%; in assay [15], 53.7%; in [16], 65.4%; in assay [17], 70.5%; in assay [18], 87.7%. The growth is 91.3% in [19] and -63.7% (active) in assay [20].

`O=C1Nc2cc(OC(F)(F)F)ccc2Oc2ccc(-c3ccnc(N4CC[C@H](O)C4)c3)cc21`: the growth in assay [1] is 27.6%; in assay [2] it was -8.84% (active); in [3], 55.1%; in [4] it was 25.3%; in [5], -47.1% (active); in [6] it was 45.7%. The growth in [7] was -28% (active); in assay [8], 0.655% (active); in assay [9] it was 6.88% (active); in assay [10], -42% (active); in [11], -39.1% (active); in assay [12], 5.41% (active). The growth in [13] was 39.4%; in [14] it was 17.2%; in assay [15], -10% (active); in assay [16], 19.1%; in assay [17], 3.93% (active); in [18] it was -28.7% (active). Moreover, the growth in assay [19] is 72%; in assay [20], -1.7% (active).

In the case of `NS(=O)(=O)c1ccc(Nc2nc(N/N=C/c3ccc(F)cc3)nc(Nc3ccccc3)n2)cc1`, the growth in assay [1] was 54.2%; in assay [2], 50.8%; in [3], 58.1%; in assay [4], 17.9%; in assay [5], 65.1%; in assay [6] it was 63.5%. Besides, the growth is 15.5% in [7]; 7.78% (active) in assay [8]; 58.8% in [9]; 20.9% in assay [10]; 31.1% in [11]; 54.6% in [12]. The growth in [13] is 57.5%; in [14], 61.8%; in assay [15] it was 57.9%; in assay [16], 41.3%; in assay [17] it was 70.1%; in assay [18], 62.2%. The growth in [19] is 47.2%; in [20], 57.9%.

For `Cc1cc(-c2ccc3nc(N)sc3c2)nc2ccc3[nH]ncc3c12`, the growth in [1] was 39.4%; in assay [2], 53%; in [3] it was 67.1%; in [4] it was 31.6%; in [5], 14%; in [6], 36.2%. For the same molecule, the growth is 6.95% (active) in assay [7]; 45.4% in [8]; 64.8% in assay [9]; 12.5% in [10]; 48.1% in assay [11]; 21.1% in assay [12]. In addition, the growth was 33.4% in assay [13]; 46.2% in assay [14]; 47% in assay [15]; 49.5% in [16]; 29.2% in [17]; 20.9% in assay [18]. The growth was 46.4% in [19] and 19.7% in [20].
